# Test results published in PubChem BioAssay (EPA / NIEHS).
# Activity calls are given as the source filed them. How the source made its calls: active means hit-call score of the fitted dose curve at least 0.9, where 1 is the maximum; inactive means score below 0.9.
# What was measured:
# [1] = read-out: Cyclin D2 (CCND2), CCND2 (gene 894); test: LTEA_HepaRG_CCND2: Life Technologies and Expression Analysis (LTEA) Assay for Cyclin D2 (CCND2) using HepaRG (AID 2283449); conditions: mRNA level, 48 h; actives raise or lower the signal;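 further: CCND2 transcript measured by TaqMan qRT-PCR and normalised to three housekeeping genes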
# Method in brief: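 Chemicals in 0.5% DMSO, eight half-log concentrations from 100 uM top, were applied in duplicate for 48 h to human HepaRG cells in serum-free induction medium. CCND2 mRNA by TaqMan qRT-PCR, normalised to ACTB/GAPDH/POLR2A; bidirectional fit versus DMSO.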
# [2] = read-out: Cyclin Dependent Kinase Inhibitor 1A (CDKN1A), CDKN1A (gene 1026); test: LTEA_HepaRG_CDKN1A: Life Technologies and Expression Analysis (LTEA) Assay for Cyclin Dependent Kinase Inhibitor 1A (CDKN1A) using HepaRG (AID 2283450); conditions: mRNA level, 48 h; actives raise or lower the signal
# Method in brief: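 HepaRG, 48 h dosing, 8-pt half-log series from 100 uM top, 0.5% DMSO vehicle, duplicates. Readout: TaqMan qRT-PCR of CDKN1A transcript, housekeeping-normalized (ACTB, GAPDH, POLR2A). Up/down curve fit relative to DMSO.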
# [3] = read-out: Cyclin D1 (CCND1), CCND1 (gene 595); test: LTEA_HepaRG_CCND1: Life Technologies and Expression Analysis (LTEA) Assay for Cyclin D1 (CCND1) using HepaRG (AID 2283451); conditions: mRNA level, 48 h; actives raise or lower the signal;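 on AC50: TaqMan qRT-PCR transcript level normalised to ACTB GAPDH and POLR2A housekeeping genes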
# Method in brief: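 qRT-PCR (Fluidigm 96.96 array) read-out of transcript level, housekeeping-normalized (ACTB/GAPDH/POLR2A). HepaRG cells, 48 h chemical exposure, 8-point half-log series from 100 uM, 0.5% DMSO vehicle; gain or loss relative to DMSO baseline.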
# [4] = read-out: catalase (CAT), CAT (gene 847); test: LTEA_HepaRG_CAT: Life Technologies and Expression Analysis (LTEA) Assay for catalase (CAT) using HepaRG (AID 2283452); conditions: mRNA level, 48 h; actives raise or lower the signal
# Method in brief: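 HepaRG cells in serum-free induction medium, 0.5% DMSO vehicle, exposed 48 h in duplicate over 8 half-log concentrations from 100 uM. CAT mRNA measured by qRT-PCR, normalized to ACTB, GAPDH, POLR2A; bidirectional fit versus DMSO.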
# [5] = read-out: flavin-containing dimethylaniline monooxygenases 3 (FMO3), FMO3 (gene 2328); test: LTEA_HepaRG_FMO3: Life Technologies and Expression Analysis (LTEA) Assay for flavin-containing dimethylaniline monooxygenases 3 (FMO3) using HepaRG (AID 2283453); conditions: mRNA level, 48 h; actives raise or lower the signal
# Method in brief: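 Differentiated HepaRG cells in serum-free induction medium, exposed 48 h in duplicate to 8 half-log concentrations up to 100 uM in 0.5% DMSO. FMO3 mRNA by qRT-PCR, normalized to ACTB, GAPDH, POLR2A; bidirectional fit vs DMSO.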
# [6] = read-out: Cytochrome P450 (CYP1A1), CYP1A1 (gene 1543); test: LTEA_HepaRG_CYP1A1: Life Technologies and Expression Analysis (LTEA) Assay for Cytochrome P450 (CYP1A1) using HepaRG (AID 2283454); conditions: mRNA level, 48 h; actives raise or lower the signal
# Method in brief: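 qRT-PCR read-out: CYP1A1 transcript normalized to three housekeeping genes, fitted bidirectionally against 0.5% DMSO vehicle baseline. Human HepaRG cells, 48 h chemical exposure, 8-point half-log series topping at 100 uM.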
# [7] = read-out: CFLAR gene, CFLAR (gene 8837); test: LTEA_HepaRG_CFLAR: Life Technologies and Expression Analysis (LTEA) Assay for CFLAR gene using HepaRG (AID 2283455); conditions: mRNA level, 48 h; actives raise or lower the signal
# Method in brief: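 Differentiated HepaRG cells in serum-free induction medium were exposed 48 h in duplicate to eight half-log concentrations up to 100 uM in 0.5% DMSO; mRNA measured by TaqMan qRT-PCR, normalized to ACTB, GAPDH, POLR2A; bidirectional fitting versus DMSO.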
# [8] = read-out: Forkhead box O1 (FOXO1), FOXO1 (gene 2308); test: LTEA_HepaRG_FOXO1: Life Technologies and Expression Analysis (LTEA) Assay for Forkhead box O1 (FOXO1) using HepaRG (AID 2283456); conditions: mRNA level, 48 h; actives raise or lower the signal
# Method in brief: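 Differentiated HepaRG cells, in serum-free induction medium with 0.5% DMSO, exposed 48 h in duplicate to 8-point half-log series from 100 uM. FOXO1 mRNA measured by TaqMan qRT-PCR, normalized to ACTB, GAPDH, POLR2A; bidirectional fit versus DMSO.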
# [9] = read-out: growth arrest and DNA damage 45 (GADD45A), GADD45A (gene 1647); test: LTEA_HepaRG_GADD45A: Life Technologies and Expression Analysis (LTEA) Assay for growth arrest and DNA damage 45 (GADD45A) using HepaRG (AID 2283458); conditions: mRNA level, 48 h; actives raise or lower the signal
# Method in brief: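 Cells plated and cultured 48 h, switched to serum-free induction medium, then dosed for 48 h (100 uM top, half-log dilutions, 0.5% DMSO). RNA was isolated and transcript measured by Fluidigm qRT-PCR.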
# [10] = read-out: Forkhead box O3 (FOXO3), FOXO3 (gene 2309); test: LTEA_HepaRG_FOXO3: Life Technologies and Expression Analysis (LTEA) Assay for Forkhead box O3 (FOXO3) using HepaRG (AID 2283459); conditions: mRNA level, 48 h; actives raise or lower the signal
# Method in brief: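 Differentiated human HepaRG cells, 48 h post-plating, exposed in duplicate for 48 h in serum-free induction medium; 8-point half-log series from 100 uM in 0.5% DMSO. FOXO3 mRNA by TaqMan qRT-PCR, normalized to ACTB/GAPDH/POLR2A; bidirectional fit versus DMSO.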
# [11] = read-out: ABC Transporter (ABCB1), ABCB1 (gene 5243); test: LTEA_HepaRG_ABCB1: Life Technologies and Expression Analysis (LTEA) Assay for ABC Transporter (ABCB1) using HepaRG (AID 2283460); conditions: mRNA level, 48 h; actives raise or lower the signal
# Method in brief: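 HepaRG cells exposed in duplicate for 48 h in serum-free induction medium to eight half-log concentrations up to 100 uM in 0.5% DMSO. ABCB1 mRNA quantified by qRT-PCR, normalised to ACTB, GAPDH and POLR2A; fitted bidirectionally versus DMSO.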
# [12] = read-out: growth arrest and DNA damage 45 (GADD45B), GADD45B (gene 4616); test: LTEA_HepaRG_GADD45B: Life Technologies and Expression Analysis (LTEA) Assay for growth arrest and DNA damage 45 (GADD45B) using HepaRG (AID 2283461); conditions: mRNA level, 48 h; actives raise or lower the signal
# Method in brief: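 qRT-PCR read-out (Fluidigm TaqMan, housekeeping-normalized) of mRNA change in human HepaRG cells after 48 h chemical exposure; 8-point curve, top 100 uM, half-log steps, 0.5% DMSO vehicle; gain or loss fitted relative to DMSO baseline.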
# [13] = read-out: ABC Transporter (ABCC3), ABCC3 (gene 8714); test: LTEA_HepaRG_ABCC3: Life Technologies and Expression Analysis (LTEA) Assay for ABC Transporter (ABCC3) using HepaRG (AID 2283462); conditions: mRNA level, 48 h; actives raise or lower the signal
# Method in brief: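 qRT-PCR read-out of ABCC3 transcript, normalized to three housekeeping genes (ACTB, GAPDH, POLR2A), after 48 h chemical exposure of human HepaRG cells. Eight half-log concentrations, highest 100 uM, in 0.5% DMSO; gain or loss fitted relative to DMSO baseline.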
# [14] = read-out: ABC Transporter (ABCB11), ABCB11 (gene 8647); test: LTEA_HepaRG_ABCB11: Life Technologies and Expression Analysis (LTEA) Assay for ABC Transporter (ABCB11) using HepaRG (AID 2283463); conditions: mRNA level, 48 h; actives raise or lower the signal
# Method in brief: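 Differentiated human HepaRG cells in serum-free induction medium, dosed in duplicate for 48 h. Eight-point half-log series from 100 uM in 0.5% DMSO; ABCB11 mRNA by qRT-PCR, normalized to ACTB, GAPDH, POLR2A, fitted bidirectionally versus DMSO.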
# [15] = read-out: ABC Transporter (ABCC2), ABCC2 (gene 1244); test: LTEA_HepaRG_ABCC2: Life Technologies and Expression Analysis (LTEA) Assay for ABC Transporter (ABCC2) using HepaRG (AID 2283464); conditions: mRNA level, 48 h; actives raise or lower the signal
# Method in brief: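 qRT-PCR (TaqMan, Fluidigm array) read-out of ABCC2 mRNA, normalized to three housekeeping genes. Differentiated HepaRG cells were treated 48 h in serum-free induction medium with 8-point half-log series from 100 uM in 0.5% DMSO; curves fitted bidirectionally relative to DMSO.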
# [16] = read-out: Broad substrate specificity ATP-binding cassette transporter ABCG2 (Homo sapiens) (UniProt Q9UNQ0); test: LTEA_HepaRG_ABCG2: Life Technologies and Expression Analysis (LTEA) Assay for ABC Transporter (ABCG2) using HepaRG (AID 2283465); conditions: mRNA level, 48 h; actives raise or lower the signal
# Method in brief: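 Differentiated HepaRG cells were exposed for 48 h in serum-free induction medium to 8 half-log concentrations, top 100 uM, in 0.5% DMSO. ABCG2 mRNA was measured by qRT-PCR, normalized to ACTB, GAPDH and POLR2A, with bidirectional fitting versus DMSO.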
# [17] = read-out: ATP-citrate lyase (ACLY), ACLY (gene 47); test: LTEA_HepaRG_ACLY: Life Technologies and Expression Analysis (LTEA) Assay for ATP-citrate lyase (ACLY) using HepaRG (AID 2283466); conditions: mRNA level, 48 h; actives raise or lower the signal
# Method in brief: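 Differentiated HepaRG cells exposed 48 h in serum-free induction medium to eight half-log concentrations up to 100 uM in 0.5% DMSO, duplicates. Transcript measured by Fluidigm TaqMan qRT-PCR, normalized to ACTB, GAPDH, POLR2A; bidirectional fit versus DMSO.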
# [18] = read-out: Peroxisomal acyl-coenzyme A oxidase 1 (ACOX1) gene, ACOX1 (gene 51); test: LTEA_HepaRG_ACOX1: Life Technologies and Expression Analysis (LTEA) Assay for Peroxisomal acyl-coenzyme A oxidase 1 (ACOX1) gene using HepaRG (AID 2283467); conditions: mRNA level, 48 h; actives raise or lower the signal
# Method in brief: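 HepaRG cells, plated 48 h then switched to serum-free induction medium, were exposed in duplicate for 48 h to 8-point half-log concentrations up to 100 uM in 0.5% DMSO. ACOX1 mRNA was measured by qRT-PCR, normalized to ACTB/GAPDH/POLR2A, and fitted bidirectionally versus DMSO.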
# [19] = read-out: Alkaline Phosphatase, Placental (ALPP) gene, ALPP (gene 250); test: LTEA_HepaRG_ALPP: Life Technologies and Expression Analysis (LTEA) Assay for Alkaline Phosphatase, Placental (ALPP) gene using HepaRG (AID 2283468); conditions: mRNA level, 48 h; actives raise or lower the signal
# Method in brief: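 qRT-PCR readout of ALPP mRNA (Fluidigm TaqMan), normalized to ACTB/GAPDH/POLR2A, after 48 h chemical exposure of HepaRG cells; 8-point half-log series, top 100 uM, 0.5% DMSO vehicle. Bidirectional curve fit versus DMSO baseline.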
# [20] = CEETOX_H295R_TESTO: CeeTox H295R High-throughput Steroidogenesis Assay for Testosterone (TESTO) (AID 2283457); conditions: actives raise or lower the signal
# Method in brief: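 Readout: testosterone quantified by HPLC-MS/MS (C18, ESI positive) after MTBE liquid-liquid extraction of culture medium. Cells were H295R, 48 h chemical exposure per OECD 456 with modifications. Gain or loss of signal fitted relative to DMSO.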
# Chain of Broad substrate specificity ATP-binding cassette transporter ABCG2 (Homo sapiens) (Q9UNQ0 whole entry, looked up): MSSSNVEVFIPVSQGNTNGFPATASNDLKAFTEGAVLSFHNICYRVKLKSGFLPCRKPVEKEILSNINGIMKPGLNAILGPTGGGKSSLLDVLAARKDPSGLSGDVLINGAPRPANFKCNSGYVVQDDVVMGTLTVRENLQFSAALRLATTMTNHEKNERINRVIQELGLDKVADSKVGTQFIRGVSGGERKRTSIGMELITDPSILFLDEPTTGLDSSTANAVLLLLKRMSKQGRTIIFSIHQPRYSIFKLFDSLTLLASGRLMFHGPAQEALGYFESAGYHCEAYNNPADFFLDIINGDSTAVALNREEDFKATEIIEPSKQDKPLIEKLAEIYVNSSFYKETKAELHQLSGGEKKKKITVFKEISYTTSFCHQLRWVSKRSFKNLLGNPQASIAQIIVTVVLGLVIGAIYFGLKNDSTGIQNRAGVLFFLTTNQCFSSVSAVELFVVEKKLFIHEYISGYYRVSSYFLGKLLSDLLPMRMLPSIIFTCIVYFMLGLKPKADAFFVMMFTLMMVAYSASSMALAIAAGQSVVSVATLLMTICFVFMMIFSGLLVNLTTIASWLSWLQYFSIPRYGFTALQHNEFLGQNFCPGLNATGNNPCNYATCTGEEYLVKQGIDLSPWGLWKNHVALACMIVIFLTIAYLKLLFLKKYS
compound,measurement,setting,value
Cc1ccc(Cl)cc1,outcome,[1],inactive
same,outcome,[2],inactive
same,outcome,[3],inactive
same,outcome,[4],inactive
same,outcome,[5],inactive
same,outcome,[6],inactive
same,outcome,[7],inactive
same,outcome,[8],inactive
same,outcome,[9],inactive
same,outcome,[10],inactive
same,outcome,[11],inactive
same,outcome,[12],inactive
same,outcome,[13],inactive
same,outcome,[14],inactive
same,outcome,[15],inactive
same,outcome,[16],inactive
same,outcome,[17],inactive
same,outcome,[18],inactive
same,outcome,[19],inactive
Cc1ccc(C(C)C)c(O)c1,outcome,[1],inactive
same,outcome,[2],inactive
same,outcome,[3],inactive
same,outcome,[4],inactive
same,outcome,[5],inactive
same,outcome,[6],inactive
same,outcome,[7],inactive
same,outcome,[8],inactive
same,outcome,[9],inactive
same,outcome,[10],inactive
same,outcome,[12],inactive
same,outcome,[13],inactive
same,outcome,[14],inactive
same,outcome,[15],inactive
same,outcome,[16],inactive
same,outcome,[17],inactive
same,outcome,[18],inactive
same,outcome,[19],inactive
CCOc1ccc2c(c1)C(C)=CC(C)(C)N2,outcome,[1],inactive
same,AC50,[2],50 µM (active)
same,outcome,[3],inactive
same,outcome,[4],inactive
same,outcome,[5],inactive
same,AC50,[6],17.5 µM (active)
same,outcome,[7],inactive
same,outcome,[8],inactive
same,outcome,[20],inactive
same,outcome,[9],inactive
same,outcome,[10],inactive
same,outcome,[12],inactive
same,outcome,[13],inactive
same,outcome,[14],inactive
same,outcome,[15],inactive
same,AC50,[16],1.02 µM (active)
same,outcome,[17],inactive
same,outcome,[18],inactive
same,outcome,[19],inactive
COc1cc(-c2nc(NC(=O)c3cc4cc(C)cc(C)c4n3CC(=O)O)sc2CCC2CCCCC2)c(OC)cc1Cl,outcome,[1],inactive
same,outcome,[2],inactive
same,AC50,[3],18.4 µM (active)
same,AC50,[4],7.6 µM (active)
same,AC50,[5],8.16 µM (active)
same,outcome,[6],inactive
same,AC50,[7],19.8 µM (active)
same,AC50,[8],42.2 µM (active)
same,AC50,[9],15.2 µM (active)
same,AC50,[10],20.6 µM (active)
same,AC50,[12],2.18 µM (active)
same,outcome,[13],inactive
same,AC50,[14],7.37 µM (active)
same,AC50,[15],7.35 µM (active)
same,AC50,[16],24.5 µM (active)
same,AC50,[17],12 µM (active)
same,AC50,[18],8.11 µM (active)
same,outcome,[19],inactive
